# Experimental data from PubChem BioAssay (NCATS).
# Values without a mark were called inactive. Inconclusive results are not listed. This is one part of the list. A call without a number means that no potency is given here. Active and inactive are the calls of the source. Unless noted, calls follow the shape of the dose curve; as a rule, active = well fitted curve in the direction sought with a large enough effect; inconclusive = small, poorly fitted or top-dose-only effect, or another doubt; inactive = no such curve, though single readings can be large; an effect the other way counts as inactive or inconclusive.
# How the values were obtained:
# [1] = molecular target: Rap guanine nucleotide exchange factor 3 (Homo sapiens) (UniProt O95398); assay: Confirmatory qHTS for antagonist of cAMP-regulated guanine nucleotide exchange factor 3 (EPAC1) (AID 1645880); settings: EPAC1 Rap1B-BODIPY-GDP exchange, fluorescence; activity, negative = inhibition: at 115 µM (top of the series); also: nearly all actives have a fitted effect of over 55% in size; also: potency is read from the fitted curve at half-maximal effect
# Rap guanine nucleotide exchange factor 3 (Homo sapiens), sequence (O95398 whole entry, looked up): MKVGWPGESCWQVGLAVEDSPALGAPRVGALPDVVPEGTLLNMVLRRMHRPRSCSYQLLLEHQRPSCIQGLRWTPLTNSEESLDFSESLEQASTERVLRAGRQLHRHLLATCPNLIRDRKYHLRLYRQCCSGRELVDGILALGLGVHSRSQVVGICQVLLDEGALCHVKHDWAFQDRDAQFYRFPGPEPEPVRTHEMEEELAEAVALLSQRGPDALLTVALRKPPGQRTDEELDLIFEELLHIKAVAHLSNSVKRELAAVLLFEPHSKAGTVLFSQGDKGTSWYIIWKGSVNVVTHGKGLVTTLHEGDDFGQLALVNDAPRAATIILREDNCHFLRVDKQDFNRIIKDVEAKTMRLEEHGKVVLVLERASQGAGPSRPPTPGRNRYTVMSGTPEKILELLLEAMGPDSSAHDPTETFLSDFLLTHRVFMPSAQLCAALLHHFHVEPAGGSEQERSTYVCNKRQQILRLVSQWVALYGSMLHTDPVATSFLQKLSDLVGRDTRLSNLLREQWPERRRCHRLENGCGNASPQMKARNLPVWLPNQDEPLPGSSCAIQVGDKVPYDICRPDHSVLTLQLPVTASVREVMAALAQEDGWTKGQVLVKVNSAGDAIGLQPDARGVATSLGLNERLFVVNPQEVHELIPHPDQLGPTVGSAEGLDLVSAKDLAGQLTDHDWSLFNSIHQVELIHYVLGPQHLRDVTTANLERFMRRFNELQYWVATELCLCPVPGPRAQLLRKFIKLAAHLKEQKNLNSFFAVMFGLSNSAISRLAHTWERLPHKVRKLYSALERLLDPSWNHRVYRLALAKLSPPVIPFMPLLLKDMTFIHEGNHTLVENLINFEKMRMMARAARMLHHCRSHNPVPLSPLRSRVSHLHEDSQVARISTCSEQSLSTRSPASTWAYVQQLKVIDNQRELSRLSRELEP
# Procedure, shortened: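 Released BODIPY-GDP fluoresces less than Rap1-bound BODIPY-GDP; the signal is followed at 480/540 nm at 5-min intervals over 30 min, after 5 min at room temperature. Reactions contain 100 nM EPAC1, 250 nM RAP1B-BODIPY-GDP and 50 uM GDP; results are normalized to ATA and DMSO.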
# [2] = molecular target: Rap guanine nucleotide exchange factor 3 (Homo sapiens) (UniProt O95398); assay: Counterscreen qHTS for antagonist of cAMP-regulated guanine nucleotide exchange factor 3 (EPAC1) (AID 1645888)
# Procedure, shortened: (§1)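 Rap1B–BODIPY-GDP (250 nM) with 50 uM GDP; compounds pin-transferred to 9.74 nM–152 uM final (activator) or from 7.32 nM upwards (inhibitor). Fluorescence Ex/Em 480/540 nm read at 5 and 30 min, then after adding cAMP or buffer, at room temperature.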
# [3] = molecular target: Bifunctional 3'-5' exonuclease/ATP-dependent helicase WRN (Homo sapiens) (UniProt Q14191); assay: qHTS for Inhibitors of WRN Helicase: Confirmatory Assay for Cherry-picked Compounds. (AID 720497); settings: WRN helicase DNA unwinding, fluorescence kinetic; also: potency is read from the fitted curve at half-maximal effect; nearly all actives have a fitted effect of over 65% in size
# Procedure, shortened: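 Kinetic fluorescence helicase read-out (525 nm excitation, 598 nm emission) on a forked duplex substrate at 100 nM with 2 mM ATP. Enzyme: 20 nM WRN, exposed to compound for 15 min at room temperature. Responses normalized to buffer-only and positive-control wells.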
# [4] = qHTS for Inhibitors of WRN Helicase: Thiazole Orange DNA Binding Counterscreen (AID 720499);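 also: drop in dye fluorescence marks compound binding to DNA; nearly all actives have a fitted effect of over 60% in size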
# Procedure, shortened: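 Mixture of 100 nM thiazole orange and 50 nM unlabeled DNA exposed to compound 15 min at room temperature. Dye displacement monitored by 480/530 nm fluorescence, identifying nonspecific DNA binders.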
# [5] = molecular target: RecQ-like DNA helicase BLM (Homo sapiens) (UniProt P54132); assay: qHTS for Inhibitors of WRN Helicase: BLM Helicase Counterscreen for WRN Inhibitors (AID 720503); settings: Recombinant BLM helicase DNA unwinding, red fluorescence; also: potency is read from the fitted curve at half-maximal effect; nearly all actives have a fitted effect of over 60% in size
# Procedure, shortened: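 Steps: compounds added to 1 nM BLM in pH 8.0 Tris buffer with 2 mM MgCl2; 15 min room-temperature incubation; substrates added (100 nM DNA, 2 mM ATP final); discontinuous kinetic fluorescence measurement, reads spaced 15 min.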
# [6] = molecular target: Rap guanine nucleotide exchange factor 4 (Homo sapiens) (UniProt Q8WZA2); assay: Confirmatory qHTS for antagonist of cAMP-regulated guanine nucleotide exchange factor 4 (EPAC2) (AID 1645885); also: nearly all actives have a fitted effect of over 25% in size
# Rap guanine nucleotide exchange factor 4 (Homo sapiens), sequence (Q8WZA2 whole entry, looked up): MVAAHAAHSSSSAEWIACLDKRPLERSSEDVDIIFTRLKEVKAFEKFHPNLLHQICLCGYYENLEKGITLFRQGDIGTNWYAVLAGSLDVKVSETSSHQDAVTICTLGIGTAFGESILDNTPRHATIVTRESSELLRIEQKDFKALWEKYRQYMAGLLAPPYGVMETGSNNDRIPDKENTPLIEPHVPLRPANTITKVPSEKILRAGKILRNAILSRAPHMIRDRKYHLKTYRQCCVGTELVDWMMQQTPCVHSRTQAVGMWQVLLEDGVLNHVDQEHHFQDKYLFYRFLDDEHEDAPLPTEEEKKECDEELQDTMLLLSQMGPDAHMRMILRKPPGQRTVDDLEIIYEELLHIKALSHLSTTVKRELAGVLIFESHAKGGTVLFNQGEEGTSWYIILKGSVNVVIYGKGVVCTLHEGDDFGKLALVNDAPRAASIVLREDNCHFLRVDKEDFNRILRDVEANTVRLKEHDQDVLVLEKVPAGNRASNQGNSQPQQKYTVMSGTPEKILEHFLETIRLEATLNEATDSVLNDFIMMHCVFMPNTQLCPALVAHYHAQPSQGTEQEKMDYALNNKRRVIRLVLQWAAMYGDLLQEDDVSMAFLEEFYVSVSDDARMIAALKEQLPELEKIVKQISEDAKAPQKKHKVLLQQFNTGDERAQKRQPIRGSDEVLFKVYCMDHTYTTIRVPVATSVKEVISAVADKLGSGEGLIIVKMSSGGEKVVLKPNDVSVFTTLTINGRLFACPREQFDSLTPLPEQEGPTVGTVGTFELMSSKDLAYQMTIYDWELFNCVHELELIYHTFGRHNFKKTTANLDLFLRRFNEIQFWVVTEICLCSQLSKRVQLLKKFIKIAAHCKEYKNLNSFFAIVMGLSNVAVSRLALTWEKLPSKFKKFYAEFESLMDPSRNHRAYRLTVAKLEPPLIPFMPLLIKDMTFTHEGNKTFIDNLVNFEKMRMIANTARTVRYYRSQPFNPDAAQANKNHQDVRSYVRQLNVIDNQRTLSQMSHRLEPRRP
# [7] = molecular target: Rap guanine nucleotide exchange factor 3 (Homo sapiens) (UniProt O95398); assay: Counterscreen qHTS for agonist of cAMP-regulated guanine nucleotide exchange factor 3 (EPAC1) (AID 1645889); also: nearly all actives have a fitted effect of over 40% in size; also: potency is read from the fitted curve at half-maximal effect
# Procedure, shortened: as §1
# [8] = molecular target: Tumor susceptibility gene 101 protein (Homo sapiens) (UniProt Q99816); assay: qHTS Assay for Iinhibitors of HIV-1 Budding by Blocking the Interaction of PTAP/TSG101: Hit Validation (AID 651600); also: nearly all actives have a fitted effect of over 70% in size; also: potency is read from the fitted curve at half-maximal effect
# Tumor susceptibility gene 101 protein (Homo sapiens), sequence (Q99816 whole entry, looked up, the tested form may be a part): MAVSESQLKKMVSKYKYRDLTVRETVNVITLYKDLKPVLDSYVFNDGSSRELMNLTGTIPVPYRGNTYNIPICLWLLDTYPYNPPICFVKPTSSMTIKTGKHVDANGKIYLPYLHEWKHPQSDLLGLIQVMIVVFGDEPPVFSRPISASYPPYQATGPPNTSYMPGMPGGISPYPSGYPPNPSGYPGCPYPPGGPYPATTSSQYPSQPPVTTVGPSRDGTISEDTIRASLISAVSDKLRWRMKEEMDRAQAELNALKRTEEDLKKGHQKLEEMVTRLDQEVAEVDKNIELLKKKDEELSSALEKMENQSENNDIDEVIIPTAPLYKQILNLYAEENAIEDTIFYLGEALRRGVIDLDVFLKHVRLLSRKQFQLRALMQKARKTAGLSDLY
# Procedure, shortened: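 FITC-PTAP peptide (50 nM final) binding to Tsg101 binding domain (10 uM final) was measured by polarization after 20 min at r.t. with compounds, in 10 mM HEPES pH 7.5 buffer with 0.15 M NaCl and 0.01% Tween 20.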
# [9] = molecular target: Lysosomal acid glucosylceramidase (Homo sapiens) (UniProt P04062); assay: Glucocerebrosidase-p2 (AID 348; in the data active = potency below about 10 µM; also: potency is read from the fitted curve at half-maximal effect); settings: purified GBA, blue fluorogenic substrate, 40 min
# Procedure, shortened: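 Normal human glucocerebrosidase (0.2 nM) with blue fluorogenic substrate (80 uM final) in citrate/phosphate pH 5.9 with 10mM sodium taurocholate, 0.01% tween-20; 40 min RT, NaOH/glycine stop; fluorescence Ex 365/Em 440; AC50 from a titration from 0.6 nM upwards.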
# [10] = AP1 Signaling Pathway (AID 357; active = well fitted curve in either direction with a large enough effect, not every such curve was filed as active;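 also: ME-180 reporter cells stimulated with EGF at its EC50 level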); settings: ME-180 (cervical carcinoma) AP-1-bla reporter, EGF-induced, beta-lactamase ratio, 5 h; at 7.69 µM (top of the series) unless noted
# Procedure, shortened: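 In this screen, ME-180 cells in Opti-MEM with 0.5% dialyzed FBS received EC50 EGF and compound titrations for 5 h. AP-1 reporter beta-lactamase was detected via CCF4 ratio, giving AC50 for positive and negative modulators.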
# [11] = molecular target: Cytochrome P450 1A2 (Homo sapiens) (UniProt P05177); assay: p450-cyp1a2 (AID 410; calls by dose curve; also: potency is read from the fitted curve at half-maximal effect)
# Procedure, shortened: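 Read-out is luminescence from luciferin produced by CYP1A2 demethylation of Luciferin-ME (100uM, at Km). Detection reagent stopped the 60 min NADPH-dependent reaction; signals were normalized to 57 uM furafylline.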
# [12] = NFAT Signaling Pathway (AID 444; active = well fitted curve in either direction with a large enough effect, not every such curve was filed as active;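 also: carbachol stimulus at about its EC50 of 1 µM final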); settings: Jurkat NFAT-bla M1, carbachol, beta-lactamase ratio, 5 h; at 7.69 µM (top of the series) unless noted
# Procedure, shortened: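 Jurkat cells with NFAT-driven β-lactamase reporter and co-expressed M1 receptor, stimulated with carbachol (final 1 uM, ~EC50), compound titration, 5 h at 37 °C. CCF4 loaded 1 h at RT; 460/530 nm ratio gave %activity and AC50.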
# [13] = Stat Signaling Pathway (AID 446; active = well fitted curve in either direction with a large enough effect, not every such curve was filed as active;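 also: ME-180 cervical cancer cells given 40 pM IL-6 alongside compound; SIE-controlled beta-lactamase reporter measured as 460/530 nm FRET emission ratio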)
# Procedure, shortened: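 Overnight-plated ME-180 cells bearing a STAT Inducible Element beta-lactamase reporter; 5 h co-exposure to compound and 40 pM IL-6; values normalized to 300 pM IL-6 and 125 nM JAK inhibitor controls.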
# [14] = molecular target: Glucocorticoid receptor (Homo sapiens) (UniProt P04150); assay: GR-GFP Redistribution (AID 450;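 active = compounds whose dose series gives a full or clear partial fitted curve of increased nuclear translocation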; also: potency is read from the fitted curve at half-maximal effect); settings: U2OS GR-GFP nuclear translocation, laser cytometry, 2 h
# Glucocorticoid receptor (Homo sapiens), sequence (P04150 whole entry, looked up, the tested form may be a part): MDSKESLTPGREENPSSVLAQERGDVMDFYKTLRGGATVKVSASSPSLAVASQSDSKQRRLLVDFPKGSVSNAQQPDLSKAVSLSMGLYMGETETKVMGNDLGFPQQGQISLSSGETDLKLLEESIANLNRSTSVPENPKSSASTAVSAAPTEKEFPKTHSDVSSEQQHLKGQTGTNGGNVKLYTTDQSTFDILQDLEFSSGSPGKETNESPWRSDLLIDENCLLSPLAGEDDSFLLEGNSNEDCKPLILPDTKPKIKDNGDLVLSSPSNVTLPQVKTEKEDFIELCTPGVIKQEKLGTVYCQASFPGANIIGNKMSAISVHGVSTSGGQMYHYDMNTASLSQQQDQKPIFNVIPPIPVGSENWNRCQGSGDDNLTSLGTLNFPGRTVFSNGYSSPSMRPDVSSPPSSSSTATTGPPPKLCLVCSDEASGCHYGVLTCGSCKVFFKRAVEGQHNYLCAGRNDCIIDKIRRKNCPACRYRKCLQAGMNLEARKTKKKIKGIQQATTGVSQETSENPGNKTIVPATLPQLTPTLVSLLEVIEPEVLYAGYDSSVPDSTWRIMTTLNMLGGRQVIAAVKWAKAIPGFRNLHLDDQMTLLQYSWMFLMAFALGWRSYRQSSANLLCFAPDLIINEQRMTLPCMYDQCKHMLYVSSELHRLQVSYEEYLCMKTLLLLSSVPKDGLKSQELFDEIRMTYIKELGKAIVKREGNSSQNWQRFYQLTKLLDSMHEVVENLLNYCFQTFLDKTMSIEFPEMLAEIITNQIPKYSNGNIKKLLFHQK
# [15] = molecular target: Glucocorticoid receptor (Homo sapiens) (UniProt P04150); assay: GR-EFC Redistribution (AID 451; calls by dose curve; also: potency is read from the fitted curve at half-maximal effect); settings: CHO-K1 GR-EFC translocation, beta-gal luminescence, 2 h
# Procedure, shortened: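 CHO-K1 cells expressing nuclear EA and GR-ED fragments of b-gal; compounds titrated up to 46 uM final, 2 h at 37 C. GR nuclear translocation read as complemented b-gal luminescence after 1 h RT detection.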
# [16] = molecular target: Mitogen-activated protein kinase 10 (Mus musculus) (UniProt Q61831); assay: JNK3 AlphaScreen Assay (AID 530; active = well fitted curve in either direction with a large enough effect, not every such curve was filed as active;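 also: kinase came from lysate of stimulated human HepG2 cells; signal reports phosphorylation of biotinylated GST-cJun 1-79 at Ser73 with 10 µM ATP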)
# Procedure, shortened: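 HepG2 lysate (IL-1b/TNFa pre-activated) + biotin-GST-cJun 1-79 + anti-pSer73 cJun; cpd titration, 15 min RT; ATP 10 uM start; Tris pH 7.6, MgCl2, DTT, vanadate; beads in EDTA buffer; AlphaScreen.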
# [17] = molecular target: Cytochrome P450 3A4 (Homo sapiens) (UniProt P08684); assay: qHTS Assay for Inhibitors and Substrates of Cytochrome P450 3A4 (AID 884); also: potency is read from the fitted curve at half-maximal effect; nearly all actives have a fitted effect of over 50% in size
# Cytochrome P450 3A4 (Homo sapiens), sequence (P08684 whole entry, looked up): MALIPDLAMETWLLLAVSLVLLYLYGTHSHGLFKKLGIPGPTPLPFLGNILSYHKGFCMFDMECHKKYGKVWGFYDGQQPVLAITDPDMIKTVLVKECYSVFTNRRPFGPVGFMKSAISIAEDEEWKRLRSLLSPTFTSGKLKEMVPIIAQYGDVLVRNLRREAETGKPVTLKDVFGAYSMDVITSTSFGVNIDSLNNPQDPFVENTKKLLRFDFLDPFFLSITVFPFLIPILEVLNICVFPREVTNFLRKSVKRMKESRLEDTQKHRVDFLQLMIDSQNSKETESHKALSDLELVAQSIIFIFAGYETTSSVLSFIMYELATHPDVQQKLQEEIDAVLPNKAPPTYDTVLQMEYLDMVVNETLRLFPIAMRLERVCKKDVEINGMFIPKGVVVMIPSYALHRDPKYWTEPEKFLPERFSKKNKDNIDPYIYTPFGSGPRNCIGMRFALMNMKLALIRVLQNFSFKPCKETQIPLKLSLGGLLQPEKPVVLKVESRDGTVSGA
# Procedure, shortened: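 Luminescent readout of luciferin produced by CYP3A4 (20 nM) dealkylation of Luciferin-PPXE, 25 uM (its KM). NADPH-driven reaction ran 60 min at RT after 10 min compound preincubation; data scaled to 57 uM ketoconazole as 100% inhibition.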
# [18] = molecular target: Cytochrome P450 3A4 (Homo sapiens) (UniProt P08684); assay: qHTS Assay for Activators of Cytochrome P450 3A4 (AID 885); also: nearly all actives have a fitted effect of over 65% in size
# Procedure, shortened: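 Using 20nM recombinant human CYP3A4 in potassium phosphate (200mM), substrate Luciferin-PPXE at 25uM, luminescent luciferin detection followed a 60-min RT NADPH reaction; data scaled to 57 uM ketoconazole.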
# [19] = molecular target: Cytochrome P450 2D6 (Homo sapiens) (UniProt P10635); assay: qHTS Assay for Inhibitors and Substrates of Cytochrome P450 2D6 (AID 891); also: potency is read from the fitted curve at half-maximal effect; nearly all actives have a fitted effect of over 60% in size
# Cytochrome P450 2D6 (Homo sapiens), sequence (P10635 whole entry, looked up): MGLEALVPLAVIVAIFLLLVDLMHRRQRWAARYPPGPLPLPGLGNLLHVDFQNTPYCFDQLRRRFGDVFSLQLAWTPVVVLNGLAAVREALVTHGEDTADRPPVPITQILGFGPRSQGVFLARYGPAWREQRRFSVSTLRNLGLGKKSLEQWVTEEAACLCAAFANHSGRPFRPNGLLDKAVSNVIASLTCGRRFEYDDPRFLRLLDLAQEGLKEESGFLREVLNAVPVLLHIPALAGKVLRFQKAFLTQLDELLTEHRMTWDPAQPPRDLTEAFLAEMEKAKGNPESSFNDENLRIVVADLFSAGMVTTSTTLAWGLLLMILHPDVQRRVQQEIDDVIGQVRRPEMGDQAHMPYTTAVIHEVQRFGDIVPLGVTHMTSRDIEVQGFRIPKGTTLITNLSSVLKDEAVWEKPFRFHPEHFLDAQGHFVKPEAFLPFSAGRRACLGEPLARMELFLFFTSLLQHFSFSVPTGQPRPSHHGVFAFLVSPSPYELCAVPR
# Procedure, shortened: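 Luminescent read-out of luciferin formed by 5 nM human CYP2D6 demethylating 30 uM Luciferin-ME EGE (Km level) over 60 min at room temperature after NADPH regeneration addition. Data normalized to full inhibition by 1.43 uM quinidine.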
# [20] = molecular target: Dual specificity protein kinase CLK4 (Homo sapiens) (UniProt Q9HAZ1); assay: qHTS Assay for Inhibitors of CDC-like Kinase 4 (ADP-FP Assay) (AID 1795);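 also: recombinant human CLK4 phosphorylating RS repeat peptide at 1 µM ATP; nearly all actives have a fitted effect of over 60% in size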
# Dual specificity protein kinase CLK4 (Homo sapiens), sequence (Q9HAZ1 whole entry, looked up): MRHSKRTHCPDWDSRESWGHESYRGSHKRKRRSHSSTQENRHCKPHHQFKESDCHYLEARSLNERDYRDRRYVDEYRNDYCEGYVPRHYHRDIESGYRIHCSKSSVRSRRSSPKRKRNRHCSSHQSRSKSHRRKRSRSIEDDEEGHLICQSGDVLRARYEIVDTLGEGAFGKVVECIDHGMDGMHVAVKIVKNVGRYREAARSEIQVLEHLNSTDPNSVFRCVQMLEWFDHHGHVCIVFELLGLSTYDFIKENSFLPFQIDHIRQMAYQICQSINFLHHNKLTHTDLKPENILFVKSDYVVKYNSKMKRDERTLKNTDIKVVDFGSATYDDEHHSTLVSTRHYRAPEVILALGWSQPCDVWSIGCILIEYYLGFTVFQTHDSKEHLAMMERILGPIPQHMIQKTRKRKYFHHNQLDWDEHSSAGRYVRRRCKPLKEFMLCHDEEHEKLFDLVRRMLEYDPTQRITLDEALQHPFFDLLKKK
# Procedure, shortened: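 Kinase activity was measured as ADP production using Transcreener orange tracer (4 nM) and ADP antibody (1 ug/mL) fluorescence polarization, with ADP calculated from a calibration curve. The 1 h reaction contained 6.25 nM Clk4, 1 uM ATP and 100 uM RS peptide at pH 7.5 with Mg2+.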
# [21] = molecular target: Rap guanine nucleotide exchange factor 3 (Homo sapiens) (UniProt O95398); assay: Confirmatory qHTS for agonist of cAMP-regulated guanine nucleotide exchange factor 3 (EPAC1) (AID 1645881);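 also: EPAC1 catalysed release of BODIPY-GDP from Rap1B seen as fluorescence loss; nearly all actives have a fitted effect of over 75% in size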
# [22] = molecular target: Rap guanine nucleotide exchange factor 4 (Homo sapiens) (UniProt Q8WZA2); assay: Confirmatory qHTS for agonist of cAMP-regulated guanine nucleotide exchange factor 4 (EPAC2) (AID 1645884);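 also: nucleotide exchange releases bodipy-GDP from Rap1 and this lowers its fluorescence; nearly all actives have a fitted effect of over 65% in size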
smiles,measurement,setting,value
c1ccc(Oc2nc(-c3cccnc3)nc3ccccc23)cc1,Potency,[1],inactive
same,Potency,[2],inactive
COc1cccc(/C=N/NC(=O)c2[nH]nc3c2CCc2ccccc2-3)c1O,Potency,[3],21.5 µM (active)
same,outcome,[4],inactive
same,Potency,[5],6.81 µM (active)
same,Potency,[1],33.8 µM (active)
same,Potency,[6],inactive
same,Potency,[2],inactive
Cc1ccc(CNC(=O)c2cccc3c2C(=O)c2ccc(N4CCC(C)CC4)cc2S3(=O)=O)cc1,Potency,[1],inactive
same,Potency,[6],inactive
same,Potency,[7],11.2 µM (active)
O=C1CCN2C=Nc3cccc4ccc1c2c34,Potency,[8],6.51 µM (active)
same,Potency,[1],inactive
same,Potency,[6],inactive
same,"activity change, negative = inhibition",[2],142% [at 30.8 µM]
same,Potency,[7],11.2 µM (active)
O=c1c(/C=C(\O)c2ccccc2)nc2ccccc2n1-c1ccccc1,Potency,[8],16.3 µM (active)
same,Potency,[1],inactive
same,Potency,[6],inactive
same,"activity change, negative = inhibition",[2],-1.75% [at 30.8 µM]
CCNc1ncc2nc(-c3cccs3)c(=O)n(CCC#N)c2n1,Potency,[9],> 11.4 µM
same,"activity change, negative = inhibition",[10],-3.58%
same,Potency,[11],3.16 µM (active)
same,"activity change, negative = inhibition",[12],-2.96%
same,outcome,[13],inactive
same,Potency,[14],> 9.22 µM
same,Potency,[15],> 46 µM
same,Potency,[16],inactive
same,Potency,[17],6.31 µM (active)
same,outcome,[18],inactive
same,Potency,[19],1.26 µM (active)
same,Potency,[20],inactive
same,Potency,[1],inactive
same,Potency,[6],inactive
COc1ccccc1N1CCN(C(=O)c2ccc(S(=O)(=O)N3CCCC3)cc2)CC1,Potency,[1],inactive
same,Potency,[6],inactive
same,Potency,[7],inactive
Fc1ccc(Nc2cncc(-c3ccsc3)c2)cc1Cl,Potency,[1],75.7 µM (active)
same,Potency,[2],inactive
COc1ccc(C(=O)Nc2nc(-c3ccc([N+](=O)[O-])cc3)c(-c3ccc(OC)cc3)s2)cc1,Potency,[8],inactive
same,Potency,[1],inactive
same,Potency,[6],inactive
same,Potency,[2],inactive
same,Potency,[7],63.1 µM (active)
CCCCn1nnnc1C(c1cc2ccccc2o1)N1CCCCC1 (centres undefined),Potency,[1],inactive
same,Potency,[2],inactive
c1ccc(C(c2cccs2)c2c[nH]c3ccccc23)cc1 (centres undefined),Potency,[21],inactive
CCOc1cc(/C=N/Nc2ccc(C(=O)O)cc2)ccc1OC(=O)c1ccccc1C,Potency,[21],inactive
same,Potency,[22],inactive
CN1CC=C2C(C#N)=C(N)C(C#N)(C#N)[C@H](c3cccc(Cl)c3)C2C1 (some centres undefined),"activity change, negative = inhibition",[10],-16.2% [at 17.2 µM]
same,outcome,[13],inactive
same,Potency,[14],> 20.6 µM
same,Potency,[1],inactive
same,Potency,[2],inactive
O=C1NC[C@@H](Cc2cccc3ccccc23)N(CCc2cc(C(F)(F)F)cc(C(F)(F)F)c2)C1=O,Potency,[21],inactive
same,Potency,[22],inactive
same,Potency,[6],inactive
Cc1ccccc1NS(=O)(=O)c1ccc2c3c(cccc13)C(=O)N2C,Potency,[21],inactive
same,Potency,[22],inactive
